# Legend:
# Assay in all cases: PBM binding z-score (relative to random genomic background probes); higher = stronger binding; sequences stand for … in GC…GCGATTGACAGCGTAGAATGAAGG
# [1] = test system: FXR:RXRa (NR concentration 270 nM, RXRa partner concentration 90 nM)
# How it was run: (§1)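 Binding buffer was PBS pH 7.4 with 2% milk, 0.02% Triton X-100, 1 mM DTT, 0.2 mg/mL BSA and 0.4 mg/ml salmon testes DNA. In it, ligand-free nuclear receptor dimers were incubated 1 h on custom Agilent 4×180K protein-binding microarrays carrying double-stranded probes. Antibodies against each partner (one per run) detected binding, and z-scores were calculated against random background probes after regression normalization of scanned fluorescence.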
# [2] = test system: LXRa:RXRa (NR concentration 270 nM, RXRa partner concentration 90 nM)
# How it was run: as §1
# [3] = test system: LXRa homodimer (NR concentration 270 nM)
# How it was run: as §1
# [4] = test system: LXRb:RXRa (NR concentration 270 nM, RXRa partner concentration 90 nM)
# How it was run: as §1
# [5] = test system: LXRb homodimer (NR concentration 270 nM)
# How it was run: as §1
# [6] = test system: PPARa:RXRa (NR concentration 270 nM, RXRa partner concentration 90 nM)
# How it was run: as §1
# [7] = test system: PPARg:RXRa (NR concentration 180 nM, RXRa partner concentration 90 nM)
# How it was run: as §1
# [8] = test system: PPARg:RXRa 270nM:90nM, anti-RXR (NR concentration 270 nM, RXRa partner concentration 90 nM)
# How it was run: as §1
# [9] = test system: PPARg:RXRa 30nM:10nM, anti-RXR (NR concentration 30 nM, RXRa partner concentration 10 nM)
# How it was run: as §1
# [10] = test system: PPARg:RXRa 90nM:30nM, anti-RXR (NR concentration 90 nM, RXRa partner concentration 30 nM)
# How it was run: as §1
# [11] = test system: PPARg:RXRa DBDmut IVT, anti-RXR (DBD mutation: RXRa K156A/R161A, NR concentration 270 nM, RXRa partner concentration 90 nM)
# How it was run: as §1
# [12] = test system: PPARg:RXRa IVT, anti-PPARg (NR concentration 270 nM, RXRa partner concentration 90 nM)
# How it was run: as §1
# [13] = test system: PPARg DBDmut:RXRa IVT, anti-PPARg (DBD mutation: PPARg1 K132A/R137A, NR concentration 270 nM, RXRa partner concentration 90 nM)
# How it was run: as §1
# [14] = test system: PPARg DBDmut IVT, anti-PPARg (DBD mutation: PPARg1 K132A/R137A, NR concentration 270 nM)
# How it was run: as §1
# [15] = test system: PPARg homodimer (NR concentration 180 nM)
# How it was run: as §1
# [16] = test system: PXR:RXRa (NR concentration 270 nM, RXRa partner concentration 90 nM)
# How it was run: as §1
# [17] = test system: PXR homodimer (NR concentration 270 nM)
# How it was run: as §1
# [18] = test system: RARa:RXR (NR concentration 270 nM, RXRa partner concentration 90 nM)
# How it was run: as §1
# [19] = test system: RARa homodimer (NR concentration 270 nM)
# How it was run: as §1
# [20] = test system: RARb:RXRa (NR concentration 270 nM, RXRa partner concentration 90 nM)
# How it was run: as §1
Sequence,PBM binding z-score [1],PBM binding z-score [2],PBM binding z-score [3],PBM binding z-score [4],PBM binding z-score [5],PBM binding z-score [6],PBM binding z-score [7],PBM binding z-score [8],PBM binding z-score [9],PBM binding z-score [10],PBM binding z-score [11],PBM binding z-score [12],PBM binding z-score [13],PBM binding z-score [14],PBM binding z-score [15],PBM binding z-score [16],PBM binding z-score [17],PBM binding z-score [18],PBM binding z-score [19],PBM binding z-score [20]
CCTACTGGGCCAAAAAGGTCATTGGTGCCGATAA,3.94,4.46,3.31,4.08,0.197,4.67,3.1,4.12,1.19,3.34,3.78,4.13,-0.644,-0.94,3.28,4.9,5.2,5.26,0.489,4.07
ACTAGTTGGTCAGCTGAAGTCACACACAATTCGG,-0.0902,-0.0916,0.115,0.118,0.19,-0.0344,0.754,0.0912,-0.0266,0.0351,0.924,0.828,0.539,0.649,0.462,-0.105,-0.357,0.136,0.213,0.828
CCTTACGGGTCAAGGATATAGCACGGGTGGTACG,4.77,2.96,0.0404,2.45,-0.392,4.52,3.82,3.92,1.14,2.66,1.81,3.02,0.42,-0.469,1.43,2.54,0.0549,3.44,0.583,3.88
ACTAGCAGGCCAAGTTTGAGTCACTCAAACAAAG,-0.527,-0.601,-0.503,-0.529,-0.797,-0.0783,-0.147,-0.486,-0.4,-0.496,0.376,0.193,-0.678,0.262,-0.297,-0.433,-0.248,-0.0649,-1.17,0.293
CCTTACGGGACACGAGGTTATAGCACGACGAGCG,0.657,0.725,0.391,0.535,-0.204,1.27,1.38,0.573,0.0152,0.477,0.526,0.867,0.559,0.413,0.721,0.701,0.477,0.935,0.721,1.11
CAAACTAGCTCAAGAGGTCAAAGTCCGCTTCCCG,4.69,5.44,5.42,5.16,1.67,5.04,1.65,3.87,1.52,2.88,0.982,2.06,0.545,0.408,2.37,5.37,1.87,5.13,1.34,3.96
TGTATGAGGTTATAAGATCAGGGAACGTTGCAAA,1.68,1.72,0.117,1.22,0.92,2.51,1.04,1.47,0.966,1.2,0.0132,0.98,0.426,0.745,0.994,1.1,-0.0169,1.62,0.679,1.47
CGTAGTTGGTCAGGAGGTCACACACCGGATATGA,3.37,3.49,2.03,3.36,0.65,4.17,2.96,4.01,1.36,3.36,1.51,3.49,0.964,0.266,4.08,4.4,1.55,4.87,1.81,3.54
GCTTGTAGATCAAGGTTAAGAAAGACTAAGCTAA,0.0354,0.884,-0.55,0.55,-0.627,1.56,1.01,2.05,0.29,1.56,0.698,1.3,-0.233,0.273,0.452,0.314,-0.212,0.726,-0.0899,0.759
CCTACTGGTCCATCAGGTCATTGATATCAACGTT,1.32,1.8,2.15,2.01,0.36,1.88,0.421,1.34,0.261,0.824,0.344,1.32,0.234,0.596,1.48,1.99,1.32,2.05,0.854,1.87
ATCTCTAGGTAAAAGTTCACTGAATCCCGAGGAT,1.74,2.79,2.51,1.79,1.07,4.85,8.64,8.64,7.7,9.26,2.27,4.44,1.42,1.19,1.29,3.44,2.38,2.99,1.08,2.97
TTACCAAGGTGAAAGGGCGTTGATGCACGCCTTG,1.12,0.702,-0.488,0.742,-0.657,3.48,5.55,5.63,4.32,5.82,1.85,3.87,0.557,0.204,0.404,1.14,-0.361,1.94,-0.167,1.88
AGTCAACGTTCATCTAGGTAACGTAAGATATGCT,-0.27,-0.156,-0.154,-0.204,-0.325,0.365,0.767,0.288,0.292,0.234,0.5,1.94,0.919,0.334,0.649,-0.212,-0.489,0.244,-0.0246,0.796
TCTCGGAGGACACGAAAGGTCAGAGCCCGACATC,2.84,3.75,3.31,3,-0.257,3.36,1.57,2.78,2.36,2.59,1.33,1.82,-0.244,-0.279,3.83,3.99,0.732,4.46,1.38,4.29

# From the supplement of paper PMC6555819
